In the library only some 12% were active in any assay of this set; here they are far more common.
BAZ2B block – BAZ2B (human) inhibition; Q9UIF8; Potency, µM (titrated, usually from 114 µM), without a hit: top-dose activity change, negative = inhibition, usual class: inhibitors; AID 504333; 4.4% of 360,000 active; AlphaScreen BAZ2B-H3K14Ac peptide displacement; further: on the % scale 0 is the no-effect control and ±100 the full control effect; nearly all actives have a fitted effect of over 60% in size
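BAZ2B 50 nM plus b-H3(5-23)K14Ac 50 nM, PBS pH 7.4/0.01% Tween-20, 30 min RT; compound added (max 110 uM), 30 min RT; streptavidin donor/Ni-chelate acceptor beads 10 ug/mL final, 20 min dark; AlphaScreen read.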
G9a block – G9a (human) methyltransferase inhibition; G9a H3K9 monomethylation, AlphaScreen, 2 h; Potency, µM (doses to about 102 µM), for the others: top-dose activity, negative = inhibition, hits mostly inhibitors; 8.8% of 350,000 active; further: on the % scale 0 is the no-effect control and ±100 the full control effect; nearly all actives have a fitted effect of over 75% in size
Target sequence (Q96KQ7 913-1193 limits assumed): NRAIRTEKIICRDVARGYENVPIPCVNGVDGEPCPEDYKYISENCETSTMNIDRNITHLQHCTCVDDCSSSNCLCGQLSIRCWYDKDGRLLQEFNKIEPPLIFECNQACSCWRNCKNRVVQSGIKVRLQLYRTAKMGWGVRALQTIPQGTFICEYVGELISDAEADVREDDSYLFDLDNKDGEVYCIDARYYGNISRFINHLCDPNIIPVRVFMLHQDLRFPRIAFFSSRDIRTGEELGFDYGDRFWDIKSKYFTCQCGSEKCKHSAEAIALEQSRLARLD
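G9a (20 nM) was preincubated 15 min with compound, then reacted 2 h at room temperature with 500 nM biotin-H3K9 peptide and 20 µM SAM. Monomethyl-H3K9 detected by AlphaScreen using anti-H3K9me1 antibody.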
L3MBTL1 inh – inhibitors of human L3MBTL1; Q9Y468; AlphaScreen L3MBTL1–H3K9me1 peptide binding; Potency, µM (highest dose often 57.1 µM), inactives show at the highest dose activity, negative = inhibition, most hits filed as inhibitors; 0.66% of 230,000 active; further: on the % scale 0 is the no-effect control and ±100 the full control effect; nearly all actives have a fitted effect of over 60% in size
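First, the protein-peptide complex forms for 30 min at room temperature (L3MBTL1 50 nM, biotinylated H3K9me1 peptide 75 nM). Next, compounds are pin-transferred and incubated 30 min. Finally, AlphaScreen beads are added and read after 30 min.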
HP1b chromo inh – blocks HP1-beta chromodomain binding to methylated histone tails; AlphaScreen HP1-beta / biotin-H3K9me3 peptide binding; 0.56% of 390,000 active; Potency, µM (titrated, usually from 114 µM), without a hit: at the top dose activity change, negative = inhibition, usual class: inhibitors; P83916; further: nearly all actives have a fitted effect of over 70% in size
Target sequence (P83916 whole entry, looked up): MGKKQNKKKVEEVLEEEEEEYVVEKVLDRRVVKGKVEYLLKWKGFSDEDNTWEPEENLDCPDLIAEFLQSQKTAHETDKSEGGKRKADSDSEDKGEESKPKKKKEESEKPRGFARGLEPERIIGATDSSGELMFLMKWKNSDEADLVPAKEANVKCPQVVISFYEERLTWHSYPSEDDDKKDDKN
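HP1-beta protein (50 nM final) preincubated 30 min at room temperature with biotinylated H3(1-18)K9me3 peptide (50 nM) in PBS pH 7.4, 0.01% Tween-20, then compound added for 30 min. AlphaScreen streptavidin donor/nickel chelate acceptor beads (10 ug/mL final), 30 min dark, luminescence read.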
JMJD2A Tudor inh – inhibitors of human JMJD2A Tudor domain. O75164. AlphaScreen JMJD2A-Tudor / H3K4me3 peptide binding. Potency, µM (doses to about 114 µM), for inactives: at the top dose activity change, negative = inhibition, most hits filed as inhibitors. 4.4% of 390,000 active; further: on the % scale 0 is the no-effect control and ±100 the full control effect; nearly all actives have a fitted effect of over 50% in size
Sfp inh – inhibitors of Bacillus subtilis Sfp phosphopantetheinyl transferase | 3.5% of 310,000 active | Biochemical Sfp PPTase activity, qHTS | Potency, µM, for inactives: largest response in the series, negative = inhibition, most hits filed as inhibitors | AID 1490 | Q9F4F7;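 further: the enzyme is Sfp with the accession as filed and its product quenches rhodamine fluorescence; 0% = enzyme reaction without inhibitor and -100% = no enzyme wells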
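Fluorescence-quenching assay with 15 nM Sfp, 5 uM rhodamine-CoA and 12.5 uM BHQ-2-labelled ybbR peptide in pH 7.6 Hepes/MgCl2 buffer. Enzyme was pre-incubated with compound for 15 min at room temperature. Rate was taken from the 30-min fluorescence change (525/598 nm).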
Active calls of the source: *; ? = inconclusive; nt = not tested or not shown; [ ] = another dose, or the depositor's remark. The call rests on the fitted dose curve; in most records, active means well fitted curve in the direction sought with a large enough effect; inconclusive means small, poorly fitted or top-dose-only effect, or another doubt; inactive means no such curve, though single readings can be large; an effect the other way counts as inactive or inconclusive. Potency means the concentration at half of the fitted maximal effect.

SMILES	BAZ2B block	G9a block	L3MBTL1 inh	HP1b chromo inh	JMJD2A Tudor inh	Sfp inh
CCNc1ncc2nc(-c3cccs3)c(=O)n(-c3ccc(OC)cc3)c2n1	nt	15.1%[12.7 µM]	nt	nt	nt	13.8%
Cc1nc(-n2nc(C)c(CCC(C)C)c2C)sc1C(=O)Nc1ccc(Cl)cc1	9.7%	-1.3%[59 µM]	nt	59.4%	3.6%	nt
CC(C)Cn1c(-c2csc(C(C)C)c2)n[nH]c1=S	-34.4%	5.01µM*	-6.8%	-10.3%	?	-13.8%
O=C(c1ccncc1)N1CCC2(CCCN(c3ccccc3)C2)CC1	nt	0.5%[12.7 µM]	nt	nt	nt	6.6%
Cc1ccc(C2=NN(CC(=O)NCCCN(CC(C)C)CC(C)C)C(=O)CC2)cc1	-0.5%	10.9%[59 µM]	nt	7.7%	-16.5%	nt
Cc1cc(C)n(-c2nc(C)c(C)c(=O)n2CC(=O)Nc2ccc(Cl)c(Cl)c2)n1	-7.5%	4.47µM*	nt	28.6%	-15.6%	nt
Cc1c(C(=O)NCCc2ccc(S(N)(=O)=O)cc2)sc2nc3n(c(=O)c12)CCCC3	-9.9%	-9.8%[59 µM]	nt	11.3%	-25.3%	nt
Fc1ccc2[nH]c3c(N4CCN(c5ccccc5)CC4)ncnc3c2c1	39.8µM*	?	-9.8%	-10.2%	?	-3.1%
O=S1(=O)CC(O)C(NCc2ccco2)C1 (configuration not stated)	0.1%	-10.3%[59 µM]	nt	16.0%	7.2%	7.4%
c1ccc(C2(CNc3ccccn3)CCCC2)cc1	9.4%	50.1µM*	nt	29.0%	-10.1%	0.2%
N#Cc1nc(-c2ccccc2Cl)oc1N1CCCCC1	22.4µM*	35.5µM*	-26.8%	?	?	-5.7%
CC(=O)Oc1ccc2nc(-c3ccco3)oc(=O)c2c1	-23.9%	-37.7%[59 µM]	-7.9%	21.4%	28.2µM*	8.3%
Cc1sc(NC(=O)Nc2ccccc2)c(C(N)=O)c1C	-29.1%	8.91µM*	-3.6%	?	-24.8%	20µM*
C=CCNC(=O)CN1CCN(C(c2ccccc2)c2ccccc2)CC1	50.1µM*	11.2µM*	-5.6%	?	20µM*	-17.8%
Cc1cccc2nc(CSc3ccccc3N)cn12	nt	nt	nt	30.7%	-17.1%	nt
O=C(O)Cc1sc(Nc2ccc(C(=O)O)cc2)nc1-c1ccccc1	-19.0%	1.7%[59 µM]	nt	30.0%	-0.4%	nt
CCCC1c2ccc(C)n2CCN1C(=O)Nc1ccccc1Cl (configuration not stated)	-6.0%	-9.5%[59 µM]	-4.7%	-8.5%	-25.6%	10.0%
CC(C)N(Cc1ccccc1)C(C)C (tested in a mixture with another compound)	nt	nt	nt	nt	nt	1.1%
CC(C)(C)OC(=O)NS(=O)(=O)NCc1ccco1	nt	nt	nt	21.0%	-18.6%	5.6%
c1csc(-c2noc(COc3ccc4c(c3)CCCC4)n2)c1	234.3%	4.4%[12.7 µM]	88.3%	349.5%	242.3%	44.7µM*
CCOC(=O)c1c(NC(=O)c2ccc(S(=O)(=O)N3CCCC(C)C3)cc2)sc2c1CC(C)(C)NC2(C)C (configuration not stated)	1.0%	2.4%[59 µM]	nt	27.5%	-17.4%	nt
Cc1ccc(/C=C2\C(=N)N3N=C(CC(=O)N4CCCCC4)SC3=NC2=O)cc1	-15.3%[57.1 µM]	13.7%	nt	30.6%	-23.6%	14.6%
CCN1CCSc2ccc(C(=O)NCc3ccccc3C)cc21	?	70.8µM*	-13.5%	5.3%	?	-7.6%
CC(=O)O/N=C1\C(=O)N(Cc2ccc(C)cc2)c2ccccc21	-28.5%	50.1µM*	1.0%	0.9%	-31.9%	5.9%
CNc1ccc(Br)cc(C(=O)/C=C/c2ccc(OC)cc2OC)c1=O	31.6µM*	7.94µM*	?	?	31.6µM*	?
SMILES	BAZ2B block	G9a block	L3MBTL1 inh	HP1b chromo inh	JMJD2A Tudor inh	Sfp inh
COc1ccccc1/C=C1/SC(=S)N(C(C)C(=O)NC2C=CS(=O)(=O)C2)C1=O (configuration not stated)	-27.9%	44.7µM*	nt	36.6%	6.2%	-6.6%
Cc1c(C(=O)N2CCCC2)oc2c1-c1[nH]ncc1CC2	-5.0%	50.1µM*	0.3%	24.1%	-15.0%	?
COc1ccc(N2CCN(C(=O)COc3cccc4ccccc34)CC2)cc1	11.2µM*	nt	nt	?	31.6µM*	-10.6%
CC1(C)Cc2c(c(N3CCOCC3)nc3sc4c(NCc5ccccc5)nnnc4c23)CS1	-22.3%	-46.2%[59 µM]	nt	1.6%	-9.9%	0.8%
Cc1c(C(=O)Nc2nc3ccccc3[nH]2)oc2ccc(Br)cc12	10.0%	15.7%	0.5%	21.7%	-22.5%	14.1µM*
COc1ccc(/C=C2\CCc3ccccc3C2=O)cc1CN1CCOCC1	?	35.5µM*	?	-20.0%	?	7.3%
Clc1ccc(-c2nc3ccccn3c2Nc2ccc3c(c2)OCCO3)s1	13.9%	17.5%[59 µM]	nt	?	44.7µM*	nt
COc1ccc(Cn2c(CO)cnc2SCc2cccc(C)c2)cc1	?	-33.7%[59 µM]	nt	11.3%[57 µM]	-23.6%	nt
CSC1=N/C(=C\c2ccc(Cl)cc2)C(=O)N1N(C)C	-26.6%	15.4%	-16.5%	27.6%	-5.0%	-7.2%
Cc1ccccc1NCC(=O)N/N=C/c1ccc([N+](=O)[O-])cc1	-8.0%	?	-3.0%	19.8%	-21.2%	-6.8%
CCc1ccccc1N(C)C(=O)c1cn(CC(C)C)c(=O)c2cc(OC)c(OC)cc12	4.7%	6.4%[59 µM]	nt	27.9%	-3.8%	nt
CN(C)c1ccc(/C=N/Nc2ccc(-n3ccnc3)nn2)cc1	17.8µM*	?	nt	-0.7%	?	44.7µM*
N#Cc1c(NC(=O)C2CC(c3ccccc3Cl)=NO2)sc2c1CCC2 (configuration not stated)	0.6%	?	-6.7%	-26.2%	-23.3%	12.3%
CCOc1ccc(CN(C(=O)c2cc(=O)c3cc(Cl)ccc3o2)C2CCS(=O)(=O)C2)cc1 (configuration not stated)	14.8%	4.5%[59 µM]	nt	50.8%	-12.2%	nt
N/C(=N\O)c1cn(Cc2ccccc2Cl)c2ccccc12	-30.6%	-7.1%	nt	-2.2%	-19.9%	0.6%
COc1cccc(CNc2ccc3c(c2)CCC3)c1	?	14.1µM*	nt	-14.0%	?	-26.3%
O=C(NCc1ccco1)C1c2ccccc2Oc2ccccc21	-8.8%	?	?	0.7%	50.1µM*	39.8µM*
CCCOc1ccc(CNC(=O)c2cc3ccccn3n2)cc1	0.2%	9.5%[59 µM]	nt	26.0%	-20.1%	nt
